Data taken from ChEMBL document CHEMBL2218924, “A broad activity screen in support of a chemogenomic map for kinase signalling research and drug discovery” (Biochem J, 2013).

Assays:
[1] = biological target: T1, Ephrin type-A receptor 3 (Homo sapiens) (UniProt P29320); details: at 10 µM
T1 sequence (whole entry): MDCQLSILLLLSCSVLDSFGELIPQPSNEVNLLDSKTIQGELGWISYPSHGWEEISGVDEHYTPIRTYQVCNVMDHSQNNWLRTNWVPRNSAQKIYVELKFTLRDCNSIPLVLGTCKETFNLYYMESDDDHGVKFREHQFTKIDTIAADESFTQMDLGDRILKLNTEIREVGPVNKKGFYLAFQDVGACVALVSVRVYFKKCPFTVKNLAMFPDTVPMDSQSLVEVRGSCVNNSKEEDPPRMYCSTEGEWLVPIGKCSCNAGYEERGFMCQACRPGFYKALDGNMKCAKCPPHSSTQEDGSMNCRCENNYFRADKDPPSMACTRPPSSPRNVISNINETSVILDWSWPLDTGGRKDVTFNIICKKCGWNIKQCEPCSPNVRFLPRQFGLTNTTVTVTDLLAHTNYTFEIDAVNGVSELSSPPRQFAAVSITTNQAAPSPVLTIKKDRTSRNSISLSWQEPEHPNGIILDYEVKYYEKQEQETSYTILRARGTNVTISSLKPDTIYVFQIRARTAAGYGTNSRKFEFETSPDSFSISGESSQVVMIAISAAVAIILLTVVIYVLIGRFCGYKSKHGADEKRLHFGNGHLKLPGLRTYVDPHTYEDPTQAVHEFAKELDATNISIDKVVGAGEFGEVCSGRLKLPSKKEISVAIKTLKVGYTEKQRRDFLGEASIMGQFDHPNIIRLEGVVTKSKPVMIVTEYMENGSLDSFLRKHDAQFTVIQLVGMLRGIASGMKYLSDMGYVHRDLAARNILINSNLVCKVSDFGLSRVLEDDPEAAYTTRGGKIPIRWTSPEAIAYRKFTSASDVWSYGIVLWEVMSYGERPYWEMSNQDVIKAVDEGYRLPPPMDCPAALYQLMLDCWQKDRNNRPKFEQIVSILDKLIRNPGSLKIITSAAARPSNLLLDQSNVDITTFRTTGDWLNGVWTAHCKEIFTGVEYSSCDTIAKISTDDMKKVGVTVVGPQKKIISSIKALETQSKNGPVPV

[2] = biological target: Ephrin type-A receptor 4 (Homo sapiens) (UniProt P54764); details: at 1 µM
Ephrin type-A receptor 4 (Homo sapiens), sequence (P54764 whole entry): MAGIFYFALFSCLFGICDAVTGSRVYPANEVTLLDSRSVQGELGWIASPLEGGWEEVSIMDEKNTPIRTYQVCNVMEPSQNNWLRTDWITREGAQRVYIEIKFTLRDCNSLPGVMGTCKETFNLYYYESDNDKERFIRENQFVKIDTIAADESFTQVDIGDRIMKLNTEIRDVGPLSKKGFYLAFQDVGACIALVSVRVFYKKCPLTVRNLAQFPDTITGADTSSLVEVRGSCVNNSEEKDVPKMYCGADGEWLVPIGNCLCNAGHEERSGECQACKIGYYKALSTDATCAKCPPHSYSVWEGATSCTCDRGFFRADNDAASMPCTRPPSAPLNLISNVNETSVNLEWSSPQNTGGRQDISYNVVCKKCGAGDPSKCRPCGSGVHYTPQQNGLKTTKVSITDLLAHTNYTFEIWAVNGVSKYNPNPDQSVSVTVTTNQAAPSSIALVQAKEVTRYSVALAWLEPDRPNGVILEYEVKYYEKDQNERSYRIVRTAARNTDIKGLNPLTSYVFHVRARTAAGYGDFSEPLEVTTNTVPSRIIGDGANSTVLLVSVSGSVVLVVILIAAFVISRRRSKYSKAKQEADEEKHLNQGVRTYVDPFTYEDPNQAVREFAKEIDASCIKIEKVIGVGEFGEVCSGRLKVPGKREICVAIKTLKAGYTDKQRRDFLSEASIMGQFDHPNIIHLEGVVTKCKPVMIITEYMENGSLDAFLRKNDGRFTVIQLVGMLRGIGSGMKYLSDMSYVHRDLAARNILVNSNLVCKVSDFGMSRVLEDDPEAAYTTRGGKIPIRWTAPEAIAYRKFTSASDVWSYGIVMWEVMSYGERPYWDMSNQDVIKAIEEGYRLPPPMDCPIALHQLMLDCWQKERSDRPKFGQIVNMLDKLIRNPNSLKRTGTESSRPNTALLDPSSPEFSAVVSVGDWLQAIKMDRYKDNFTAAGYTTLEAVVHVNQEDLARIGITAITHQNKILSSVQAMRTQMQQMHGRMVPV

[3] = biological target: Ephrin type-A receptor 4 (Homo sapiens) (UniProt P54764); details: at 10 µM
[4] = biological target: Ephrin type-A receptor 5 (Homo sapiens) (UniProt P54756); details: at 1 µM
Ephrin type-A receptor 5 (Homo sapiens), sequence (P54756 whole entry): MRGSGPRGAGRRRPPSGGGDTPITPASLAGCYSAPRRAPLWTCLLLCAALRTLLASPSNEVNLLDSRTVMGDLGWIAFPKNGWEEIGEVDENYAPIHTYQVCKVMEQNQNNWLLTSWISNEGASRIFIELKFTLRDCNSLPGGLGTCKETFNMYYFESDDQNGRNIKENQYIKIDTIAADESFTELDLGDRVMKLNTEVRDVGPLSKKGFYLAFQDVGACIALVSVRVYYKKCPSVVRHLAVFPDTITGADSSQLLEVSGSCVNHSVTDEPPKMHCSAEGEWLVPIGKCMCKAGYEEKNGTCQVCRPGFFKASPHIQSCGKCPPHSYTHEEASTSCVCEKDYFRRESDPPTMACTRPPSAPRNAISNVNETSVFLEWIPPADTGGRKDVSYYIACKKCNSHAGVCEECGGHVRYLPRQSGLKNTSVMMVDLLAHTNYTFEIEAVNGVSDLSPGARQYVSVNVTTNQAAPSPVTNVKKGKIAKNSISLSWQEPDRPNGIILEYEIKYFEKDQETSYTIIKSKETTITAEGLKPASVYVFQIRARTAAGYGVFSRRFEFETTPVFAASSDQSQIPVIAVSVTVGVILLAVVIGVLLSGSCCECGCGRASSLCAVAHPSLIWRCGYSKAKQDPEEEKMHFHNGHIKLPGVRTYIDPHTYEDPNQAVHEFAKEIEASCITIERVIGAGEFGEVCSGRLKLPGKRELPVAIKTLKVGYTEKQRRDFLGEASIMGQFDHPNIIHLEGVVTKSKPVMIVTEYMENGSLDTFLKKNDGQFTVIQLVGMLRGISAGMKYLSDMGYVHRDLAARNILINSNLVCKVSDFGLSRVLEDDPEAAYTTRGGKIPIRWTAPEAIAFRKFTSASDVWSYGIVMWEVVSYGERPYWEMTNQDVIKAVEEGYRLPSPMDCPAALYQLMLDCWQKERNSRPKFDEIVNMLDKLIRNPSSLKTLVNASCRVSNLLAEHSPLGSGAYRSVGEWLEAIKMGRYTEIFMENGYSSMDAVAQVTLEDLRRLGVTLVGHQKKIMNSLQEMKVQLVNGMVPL

[5] = biological target: Ephrin type-A receptor 5 (Homo sapiens) (UniProt P54756); details: at 10 µM
[6] = biological target: Ephrin type-A receptor 7 (Homo sapiens) (UniProt Q15375); details: at 1 µM
Ephrin type-A receptor 7 (Homo sapiens), sequence (Q15375 28-998 limits assumed): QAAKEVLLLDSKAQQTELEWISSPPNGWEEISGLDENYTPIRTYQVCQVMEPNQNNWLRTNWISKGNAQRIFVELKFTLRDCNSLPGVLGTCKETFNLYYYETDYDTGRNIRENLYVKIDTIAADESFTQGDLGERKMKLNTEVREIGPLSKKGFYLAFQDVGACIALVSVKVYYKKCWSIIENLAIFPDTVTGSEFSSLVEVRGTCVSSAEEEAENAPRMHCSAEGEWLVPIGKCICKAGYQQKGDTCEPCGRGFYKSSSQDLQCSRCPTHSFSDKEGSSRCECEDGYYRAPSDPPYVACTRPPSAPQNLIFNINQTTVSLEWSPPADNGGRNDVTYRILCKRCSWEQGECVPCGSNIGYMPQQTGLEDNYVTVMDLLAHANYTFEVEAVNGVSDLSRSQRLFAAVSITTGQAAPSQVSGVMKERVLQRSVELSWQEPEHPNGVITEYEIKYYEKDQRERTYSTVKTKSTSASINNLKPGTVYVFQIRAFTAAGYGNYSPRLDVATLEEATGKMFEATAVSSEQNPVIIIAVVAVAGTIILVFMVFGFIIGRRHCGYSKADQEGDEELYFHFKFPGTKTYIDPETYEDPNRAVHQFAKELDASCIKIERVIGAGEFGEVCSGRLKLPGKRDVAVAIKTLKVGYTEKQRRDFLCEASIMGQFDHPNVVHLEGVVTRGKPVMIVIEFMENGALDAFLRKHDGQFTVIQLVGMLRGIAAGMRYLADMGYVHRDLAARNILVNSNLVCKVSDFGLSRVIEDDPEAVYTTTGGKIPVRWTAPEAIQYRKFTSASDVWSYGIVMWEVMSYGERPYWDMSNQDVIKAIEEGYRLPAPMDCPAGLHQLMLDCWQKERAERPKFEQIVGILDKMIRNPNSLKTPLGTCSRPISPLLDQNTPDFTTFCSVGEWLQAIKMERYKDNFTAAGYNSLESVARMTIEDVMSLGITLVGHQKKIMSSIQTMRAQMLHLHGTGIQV

[7] = biological target: Ephrin type-A receptor 7 (Homo sapiens) (UniProt Q15375); details: at 10 µM
[8] = biological target: T2, Ephrin type-A receptor 8 (Homo sapiens) (UniProt P29322); details: at 1 µM
T2 sequence (whole entry): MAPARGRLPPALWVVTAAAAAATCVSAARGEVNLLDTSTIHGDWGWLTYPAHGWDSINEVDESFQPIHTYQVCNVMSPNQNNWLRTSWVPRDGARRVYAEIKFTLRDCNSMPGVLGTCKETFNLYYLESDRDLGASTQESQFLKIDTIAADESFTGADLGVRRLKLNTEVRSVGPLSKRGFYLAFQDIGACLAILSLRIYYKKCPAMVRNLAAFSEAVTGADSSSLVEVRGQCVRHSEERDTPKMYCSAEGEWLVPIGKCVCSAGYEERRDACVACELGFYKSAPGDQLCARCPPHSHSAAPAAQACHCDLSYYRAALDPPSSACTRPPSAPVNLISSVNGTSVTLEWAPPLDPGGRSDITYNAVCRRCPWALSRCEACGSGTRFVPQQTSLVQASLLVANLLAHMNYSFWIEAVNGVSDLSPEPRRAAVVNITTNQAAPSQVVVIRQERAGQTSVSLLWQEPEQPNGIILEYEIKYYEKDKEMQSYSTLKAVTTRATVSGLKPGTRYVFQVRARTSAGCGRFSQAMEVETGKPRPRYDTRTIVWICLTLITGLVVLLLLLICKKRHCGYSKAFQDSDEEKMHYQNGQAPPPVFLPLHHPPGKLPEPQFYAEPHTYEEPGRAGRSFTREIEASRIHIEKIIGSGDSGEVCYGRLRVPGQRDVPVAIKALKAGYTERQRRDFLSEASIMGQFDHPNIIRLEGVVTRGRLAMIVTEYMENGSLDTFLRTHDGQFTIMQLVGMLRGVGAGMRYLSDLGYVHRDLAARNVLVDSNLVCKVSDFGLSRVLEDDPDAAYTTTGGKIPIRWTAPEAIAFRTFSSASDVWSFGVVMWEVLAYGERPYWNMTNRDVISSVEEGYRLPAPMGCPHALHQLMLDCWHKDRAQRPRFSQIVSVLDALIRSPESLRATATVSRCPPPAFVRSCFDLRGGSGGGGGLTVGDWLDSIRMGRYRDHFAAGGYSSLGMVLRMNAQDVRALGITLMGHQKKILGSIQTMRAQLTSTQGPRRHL

[9] = biological target: T2, Ephrin type-A receptor 8 (Homo sapiens); details: at 10 µM
[10] = biological target: T3, Ephrin type-B receptor 1 (Homo sapiens) (UniProt P54762); details: at 1 µM
T3 sequence (whole entry): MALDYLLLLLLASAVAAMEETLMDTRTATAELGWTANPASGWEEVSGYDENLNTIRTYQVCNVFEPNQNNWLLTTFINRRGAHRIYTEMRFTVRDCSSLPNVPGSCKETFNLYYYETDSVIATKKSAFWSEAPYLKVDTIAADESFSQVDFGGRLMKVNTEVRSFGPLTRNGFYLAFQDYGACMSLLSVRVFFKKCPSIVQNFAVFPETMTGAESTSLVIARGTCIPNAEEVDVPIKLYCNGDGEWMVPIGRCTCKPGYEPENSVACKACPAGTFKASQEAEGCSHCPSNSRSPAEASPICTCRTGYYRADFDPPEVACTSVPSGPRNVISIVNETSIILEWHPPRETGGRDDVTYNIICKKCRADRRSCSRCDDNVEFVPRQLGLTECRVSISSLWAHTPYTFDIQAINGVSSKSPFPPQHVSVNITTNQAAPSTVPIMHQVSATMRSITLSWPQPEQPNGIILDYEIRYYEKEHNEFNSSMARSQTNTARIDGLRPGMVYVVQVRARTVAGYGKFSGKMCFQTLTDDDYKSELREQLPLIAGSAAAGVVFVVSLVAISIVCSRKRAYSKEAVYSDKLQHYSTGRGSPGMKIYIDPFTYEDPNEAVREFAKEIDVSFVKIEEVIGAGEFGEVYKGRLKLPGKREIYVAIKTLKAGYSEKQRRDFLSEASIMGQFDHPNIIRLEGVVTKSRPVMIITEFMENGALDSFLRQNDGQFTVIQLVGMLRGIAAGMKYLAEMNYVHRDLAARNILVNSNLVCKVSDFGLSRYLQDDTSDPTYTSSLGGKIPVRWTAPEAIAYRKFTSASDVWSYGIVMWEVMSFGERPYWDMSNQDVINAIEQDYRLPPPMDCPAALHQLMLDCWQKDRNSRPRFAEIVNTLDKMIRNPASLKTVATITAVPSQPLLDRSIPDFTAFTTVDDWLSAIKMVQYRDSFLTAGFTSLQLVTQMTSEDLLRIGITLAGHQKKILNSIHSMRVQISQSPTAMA

Nc1ncnc2c1c(-c1ccc(Oc3ccccc3)cc1)cn2C1CCCC1
residual activity [1]: 48%
residual activity [2]: 112%
residual activity [3]: 79%
residual activity [4]: 83%
residual activity [5]: 38%
residual activity [6]: 94%
residual activity [7]: 66%
residual activity [8]: 84%
residual activity [9]: 27%
residual activity [10]: 90%
